Among all 300,000 compounds or so, about 3,200 (1.1%) were called active. The sample as a whole holds a higher share of actives than the screen did. Unmarked numbers belong to inactive results. Rule as the data show it: active = inhibition above about 75%; inconclusive = no clear call, values can overlap the other calls; inactive = below that; tested in HMLE shEcad cells.
Assay: cancer stem cell viability inhibitors, primary screen, luminescence (AID 2717)
Details: cancer stem cell-like cells viability, at 7.5 µM, hits give high values
Work on `O=C1C=C(c2ccnc3cc(Cl)ccc23)C[C@@H](c2ccc3c(c2)OCO3)C1` yielded an inhibition of 6.37%.
`O=C(NC1C2CC3CC(C2)CC1C3)c1ccc(N2CCNCC2)c([N+](=O)[O-])c1` (stereo not given) showed an inhibition of 52.3%.
With `O=C(Nc1ccn(Cc2ccccc2F)n1)c1ccc(COc2ccc(Cl)cc2Cl)o1` the inhibition was 80.3% (active).
`CCOC(=O)c1c(NC(=O)c2ccc(S(=O)(=O)N(C)CC3CCCO3)cc2)sc2c1CC(C)(C)NC2(C)C` (stereo not given) showed an inhibition of 62.9%.
Compound `Cc1ccc(SCc2c(C(=O)N/N=C/c3cccnc3)nnn2-c2nonc2N)cc1` has an inhibition of 1.7%.
Work on `CC(C)(C)OC(=O)C[C@@H]1C/C=C\C[C@@H](CC(=O)N[C@H](CO)Cc2ccccc2)C(=O)NCCOC1=O` yielded an inhibition of -6.88%.
Compound `CC(C)(C)OC(=O)NCCCCCNC(=O)c1[nH]cnc1C(=O)Nc1nccs1` has an inhibition of 0.813%.
With `C/C=C/c1ccc(OCC(=O)NNC(=O)CN(C)S(=O)(=O)c2ccc(C)cc2)c(OC)c1` the inhibition was -2.93%.
`COC(=O)N/N=C/c1cn(CCCOc2ccc(C)cc2)c2ccccc12` gave an inhibition of 25.8%.
For `Cc1ccc(S(=O)(=O)N2[C@@H](c3cccc4ccccc34)C(C(=O)O)=C[C@H]2C(C)(C)C)cc1`, the inhibition was 11.1%.
For `Cc1cc(C)cc(NS(=O)(=O)c2ccc(Oc3ncc(C(F)(F)F)cc3Cl)cc2)c1`, the inhibition was 118% (active).
For `CSc1nnc(NC(=O)c2nc(S(=O)(=O)Cc3ccc(C)cc3)ncc2Cl)s1`, the inhibition was 104% (active).
Work on `CC(C)(C)C(=O)NC(NC(=S)Nc1ccc(S(N)(=O)=O)cc1)C(Cl)(Cl)Cl` (stereo not given) yielded an inhibition of -4.65%.
With `CCN(CC(=O)Nc1c(F)cccc1F)C(=O)c1ccc(-c2ccc(C(C)=O)cc2)o1` the inhibition was -4.76%.
For `C=CC[C@H](CC(=O)OC(C)(C)C)C(=O)OC[C@H]1CCCN1C(=O)[C@H](CC=C)CC(=O)N(CCO)Cc1ccccc1`, the inhibition was 4.1%.
Work on `CCCc1cc(=O)[nH]c(SCC(=O)Nc2ccc(C(=O)Nc3ccccc3OC)cc2)n1` yielded an inhibition of -1.96%.
`O=C(Nc1ccccc1)/C(=C/c1ccc([N+](=O)[O-])cc1)NC(=O)c1ccccc1` gave an inhibition of -13%.
Work on `COc1ccc(C(=O)COC(=O)C(O)c2ccccc2)c(OC)c1` (stereo not given) yielded an inhibition of 3.81%.
In the case of `COc1ccc(/C=C/C(=O)Nc2cccnc2)cc1OC`, the inhibition is reported as 4.4%.
Compound `O=C(CCc1nc(-c2ccccc2)no1)Nc1cccc(C(=O)NC2CC2)c1` has an inhibition of 1.1%.
Compound `CC(=O)NC(CC(=O)Nc1ccc(S(=O)(=O)N2CCOCC2)cc1)c1ccccc1` (stereo not given) has an inhibition of -4.54%.
With `COc1cccc(/C=N/Nc2cc(C)nc(-c3ccccc3O)n2)c1O` the inhibition was 12.2%.
`COc1cccc(NC(=O)CSc2nnc(C3CCCCC3)n2N)c1` showed an inhibition of -6.52%.
For `CC(C)=CCCC1(C)C=Cc2c(ccc3c2[nH]c2cc(O)c(C)cc23)O1` (stereo not given), the inhibition was 101% (active).
For `COc1ccc2sc(-c3ccccc3OC)c(-c3ccc(OCCN4CCCC4)cc3)c2c1`, the inhibition was 105% (active).
`Cc1cc(C)cc(OCC(=O)Nc2ccc(N3CCOCC3)cc2N2CCOCC2)c1` showed an inhibition of 6.1%.
Work on `CSc1ncc(Cl)c(C(=O)Nc2cc(C)ccc2C)n1` yielded an inhibition of 4.07%.
For `CN(CC(=O)Nc1ccc(OC(F)F)cc1)S(=O)(=O)/C=C/c1ccccc1`, the inhibition was 7.09%.
In the case of `CCCCCCCCCCOC(=O)Cn1c(COc2cccc(OC)c2)[n+](C)c2ccccc21`, the inhibition is reported as 104% (active).
With `COC(=O)/C=C\C(=O)Nc1cccc([N+](=O)[O-])c1` the inhibition was 88.5% (active).
Compound `CNC(=O)C(=O)N/N=C/c1ccccn1` has an inhibition of -9.33%.
Compound `CCSc1nnc(NC(=O)c2ccc(C)cc2)s1` has an inhibition of 15.4%.
With `Cc1noc(C)c1S(=O)(=O)N(C)C[C@H]1Oc2ccc(NC(=O)C3CCCCC3)cc2C(=O)N([C@H](C)CO)C[C@@H]1C` the inhibition was -25.9%.
With `Fc1ccccc1-c1cc2cc3c(cc2cn1)OCO3` the inhibition was 14.4%.
For `Cc1ccc(C(=O)OCC(=O)NCc2cc(C)c(O)c(C)c2)cc1S(=O)(=O)N1CCCCC1`, the inhibition was -3.22%.
For `O=C(Cc1ccc(Cl)c(Cl)c1)Nc1ccc(SC(F)F)cc1`, the inhibition was 75.2% (active).
Compound `O=C(OCC(=O)N1CCCCCC1)c1ccc(Br)c(S(=O)(=O)N2CCOCC2)c1` has an inhibition of -10.2%.
For `CC(C)=CCc1c(O)c(CC=C(C)C)c2occ(-c3ccc(O)cc3)c(=O)c2c1O`, the inhibition was 100% (active).
Compound `C=CCC[C@@H](Cc1ccc(F)cc1)C(=O)O[C@H](CNC(=O)[C@H](CC=C)CC(=O)N(CCO)Cc1ccccc1)c1ccccc1` has an inhibition of 41.9%.
For `COc1cc(S(=O)(=O)N2CCN(C(=O)C3CC3)CC2)ccc1NC(C)=O`, the inhibition was 1.76%.
In the case of `O=C(NCCc1ccco1)c1ccc(OCc2cn3ccccc3n2)cc1`, the inhibition is reported as -8.4%.
In the case of `N#Cc1c(/N=C/N2CCCC2)oc(-c2ccccc2)c1-c1ccccc1`, the inhibition is reported as 127% (active).
`COc1ccccc1OCc1nc2ccccc2s1` showed an inhibition of 5.53%.
Compound `C=CC[C@@H](CC(=O)N[C@@H](CO)Cc1ccccc1)C(=O)N[C@H](COC(=O)[C@H](CC=C)CC(=O)OC(C)(C)C)Cc1ccccc1` has an inhibition of -16.7%.
`O=C(Nc1cccc(S(=O)(=O)N2CCCC2)c1)c1cncc(Br)c1` gave an inhibition of -1.23%.
In the case of `COc1cc2nc(Cl)nc(NCCO)c2cc1OC`, the inhibition is reported as -15.1%.
With `N#Cc1nc(-c2ccc(OCc3ccccc3)cc2)oc1NCCCN1CCOCC1` the inhibition was 86.3% (active).
For `O=C(CC1Nc2ccccc2NC1=O)Nc1ccccc1` (stereo not given), the inhibition was 100% (active).
Work on `COc1cc2c(cc1O)[C@H](Cc1ccc(Oc3cc(C[C@@H]4NCCc5cc(OC)c(O)cc54)ccc3O)cc1)NCC2` yielded an inhibition of 9.97%.
`O=C(COc1ccc(Br)cc1F)NCC1(N2CCCCC2)CCCCC1` gave an inhibition of 1.3%.
With `O=S(=O)(Nc1ncnc2sccc12)c1cccc(F)c1` the inhibition was -7.13%.
Compound `CC(C)N(C(=O)c1ccc(-c2ccccc2F)cc1)C(C)C` has an inhibition of -3.5%.
`COc1ccc(NC(=O)c2cc(-c3ccc(C)cc3)on2)cc1` showed an inhibition of 11.2%.
With `Cc1cc(C)c(S(=O)(=O)N2CCC(C(=O)OCc3c(C)noc3C)CC2)c(C)c1` the inhibition was 1.55%.
With `CCc1cc2c(N3CCN(c4nnc(CC)s4)CC3)ncnc2s1` the inhibition was 1.61%.
For `CCCCCCCCCCOC(=O)Cn1c(COc2ccc(C)cc2)[n+](C)c2ccccc21`, the inhibition was 124% (active).
With `O=C(COC(=O)c1cccnc1Cl)Nc1ccc(S(=O)(=O)N2CCOCC2)cc1` the inhibition was 1.63%.
Work on `Cc1ccc(S(=O)(=O)Nc2nc(CN3CCOCC3)nc3sc(C)c(C)c23)cc1` yielded an inhibition of -7.69%.
For `COc1ccc(-c2sc3ccccc3c2-c2ccc(OCCN3CCOCC3)cc2)cc1`, the inhibition was 136% (active).
`COc1cc(OC)cc(-c2c(-c3cccs3)c3cc(-c4ccc(OC)nc4)ccc3n2C)c1` gave an inhibition of 30.1%.
